Only a sample is shown.
aSyn 5UTR act: Activators via SNCA 5'UTR binding, MLPCN | alpha-synuclein 5'UTR reporter, activators screen | actives 7.1% (n = 300,000) | activity score, % (tested at 7.5 µM), hits read low | AID 1814, 2009; in the data active = activity score below about -60%
An asterisk follows results filed as active.

SMILES	aSyn 5UTR act
Cc1ccnc(NC(=S)NC(=O)c2ccco2)c1	-140.5*
COc1cc(/C=C(\C#N)c2nc3ccccc3[nH]2)cc(OC)c1O	-99.3*
O=C(CSc1nnc(-c2ccc(C(F)(F)F)cn2)o1)Nc1cccc(Cl)c1	-191.8*
Nc1ccc(-c2nc3c(Cl)cc(N)cc3[nH]2)cc1	85.2
Nc1cc(=O)[nH]c(SCCSc2ccccc2F)n1	67.4
COc1ccc2nc(NC(=O)C3CCCO3)sc2c1 (configuration not stated)	-86.9*
Cc1cc(CNC(=O)c2ccc3nc(Cc4ccccc4F)oc3c2)nn1C	-134.6*
NC(=S)NC(=O)/C=C/c1ccccc1	-111.0*
Cc1cc(C)n(-c2nc(NCCN(C)C)c3c4c(sc3n2)CCCC4)n1	115.9
CN(Cc1ccsc1)C(=O)Cn1cc(Br)ccc1=O	-97.4*
COc1ccc(CCn2c(C3CCCCC3)nc3c(c(=O)c4ccccc4n3C)c2=O)cc1	75.0
Cc1ccc2nc(N(CCCN(C)C)C(=O)c3ccc4ncsc4c3)sc2c1	-83.5*
O=C(/C=C/Nc1ccc(Br)cc1F)c1ccco1	57.4
O=C(Nc1ccc(C(=O)c2ccccc2)cc1)c1ccccc1	-188.7*
Cc1ccc(O)c(NC(=O)c2cc(-c3ccccc3Cl)on2)c1	-172.6*
COCCCNC(=O)C1CCN(C(=O)c2oc3cc4sc(N(C)C)nc4cc3c2C)CC1	-93.0*
COc1cccc(NC(=O)c2cccc(C)c2[N+](=O)[O-])c1	-75.8*
CCc1ccc(OCC(=O)NC2CCCCC2)c(Br)c1	-119.6*
Brc1ccc(-c2csc(N3CCOCC3)n2)cc1	-131.9*
O=C(NNc1nc2ccccc2s1)Nc1ccccc1	-254.7*
Brc1csc(/C=N/Nc2nc3ccccc3s2)c1	-274.6*
O=C(Nc1ccc2nc(-c3ccc(Br)o3)[nH]c2c1)c1ccco1	-105.6*
S=C(c1ccc(-c2ccc(Br)cc2)o1)N1CCCCC1	-201.4*
COc1ccc(C(=O)Nc2nnc(SCC(=O)NC3CCCC3)s2)c(OC)c1	58.1
CCc1ccccc1NC(=O)Nc1ccc2c(c1)OCO2	-78.6*
SMILES	aSyn 5UTR act
COc1cc2c(cc1NCc1ccccn1)oc1ccccc12	-153.5*
O=C(Nc1ccc2c(c1)OCO2)c1cnccn1	-105.7*
Cc1ccc(Nc2n[nH]c(C)c2[N+](=O)[O-])cc1	-221.4*
COc1ccc(C2CC(c3ccc(Br)cc3)=NN2C(=S)Nc2ccccc2)cc1 (configuration not stated)	-78.1*
CCc1c(C)c2ccc(OCC(=O)OC(C)C)c(C)c2oc1=O	-106.5*
O=C(O)c1cc(O)c2c(c1)C(=O)c1cc(O)cc(O)c1C2=O	-80.5*
O=C(Nc1cccc(O)c1)c1ccc(Br)c(S(=O)(=O)N2CCCCC2)c1	-69.6*
CCc1ccc(NC(=O)CSc2ccccn2)cc1	-74.0*
COc1ccc(-c2cc(-c3cc(C)ccc3O)[nH]n2)cc1	-248.7*
O=C(NCC1CCCO1)c1cc(-c2ccccc2F)no1 (configuration not stated)	-204.4*
CN(CC(=O)Nc1ccccc1Br)C(=O)c1cc2c(s1)CCCCC2	-120.7*
CCN1CCCC1CNC(=O)c1cc(COc2ccc(C)c(C)c2)on1 (configuration not stated)	-62.8*
O=C(NC(c1ccccc1)c1cc(Cl)c2cccnc2c1O)c1cccnc1 (configuration not stated)	99.7
O=c1c(=Nc2ccccc2O)c(=O)c2ccccc12	-111.6*
CCN(CC)c1ccc(C(=O)Nn2cnc3ccccc3c2=O)cc1	-92.4*
O=C(Nc1ccc(NC(=O)c2cc3ccccc3o2)cc1)c1ccc2c(c1)OCCO2	71.5
Cc1cc(N)n2ncc(-c3ccccc3)c2n1	-148.5*
COc1ccccc1C(=O)NC(=S)Nc1ccc(N2CCCC2)cc1	-83.5*
O=C(COc1ccc(Cl)cc1Cl)Nc1cccnc1	-122.0*
CCOCCCNC(=O)c1cc2c(=O)n(CC)c3ccccc3c2s1	-79.9*
Cc1ccc(-n2nnnc2Sc2ccc(S(=O)(=O)NCCN(C)C)cc2[N+](=O)[O-])cc1	-93.2*
S=c1[nH]c(-c2ccccc2)cn1/N=C/c1ccc(Br)cc1	-81.4*
CCCc1cc(=O)n2[nH]c(-c3cccc(Br)c3)cc2n1	-180.6*
O=C(Nc1nccs1)c1ccc(N2C(=O)[C@@H]3[C@H](C2=O)[C@H]2C=C[C@@H]3C2)cc1	-147.3*
CC(C)(C)SCCNC(=O)c1ccccc1	-117.4*
SMILES	aSyn 5UTR act
Cc1ccc(NC(=O)C2CCCN(c3ncccn3)C2)cc1F (configuration not stated)	-268.8*
CC(=O)N(C)c1ccc(N=NC2C(=O)N(C(N)=S)N=C2C)cc1 (configuration not stated)	-92.9*
O=C(O)c1cccc(COc2ccc3c(c2)CCC3)c1	80.6
CCOC(=O)c1cccc(S(=O)(=O)N(CCO)Cc2cc3cc(OC)c(OC)cc3[nH]c2=O)c1	-71.6*
O=c1[nH]c(COc2ccc(Cl)cc2Br)nc2ccccc12	-123.1*
CS(=O)(=O)c1ccccc1-c1nc(-c2ccc(C(F)(F)F)cc2)no1	-62.1*
O=C(NNC(=S)Nc1ccccc1)c1ccccc1[N+](=O)[O-]	-77.4*
COc1ccc(NC(=O)c2sccc2C)cn1	-115.4*
COc1ccc(NC(=O)c2cc3c(-c4ccc(OC)c(OC)c4)nn(C)c3s2)cc1OC	-69.6*
C=CCn1cccc(C(=O)Nc2ccc(OCC)cc2)c1=O	-154.6*
COc1cc(/C=C2/C(=N)N3C=CSC3=NC2=O)ccc1OCCCOc1ccccc1C	-117.9*
Cc1occc1C(=O)N/N=C/c1ccc(Br)s1	-149.0*
O=C(CSc1ccc(-c2cccs2)nn1)N1CCCCCC1	-71.5*
O=C(Nc1nccs1)c1ccc(NC(=O)c2ccco2)cc1	-141.5*
O=C(NCCCN1CCOCC1)c1sc2cc(F)ccc2c1Cl	-61.9*
CCCCOC(=O)Nc1ccc(C(=O)OC)cc1	-110.0*
COc1ccc(CNC(=O)C(C)Sc2nc3ccccc3c(=O)n2CCCN2CCOCC2)cc1 (configuration not stated)	38.4
O=C(/C=C/Nc1ccccc1O)c1ccco1	-86.5*
CCC(C)(C)C1CCC(=NNc2nc3ccccc3[nH]2)CC1 (configuration not stated)	-69.3*
Cc1ccc2nc(NC(=O)CN3CCOCC3)sc2c1	-106.7*
Fc1ccc(-c2nnc(NC3=NCCCCC3)o2)cc1	98.3
N/C(=N\OC(=O)c1cccs1)c1cccc(Br)c1	-128.2*
CCN(CC(=O)NCc1ccc(F)cc1)C(=O)c1ccc(COc2ccccc2)cc1	-67.4*
CCCCCCOc1ccc(OCC(O)CN2C(=O)NC(C)(C)C2=O)cc1 (configuration not stated)	-128.2*
COc1ccc(/C=N/Nc2ncccc2[N+](=O)[O-])c(OC)c1	-121.8*
SMILES	aSyn 5UTR act
O=[N+]([O-])c1cccc(-c2noc(-c3ccco3)n2)c1	-95.8*
Cc1ccc(CCNC(=O)NC(C)(C)C)cc1	-94.2*
Cc1ccc(NC(=O)CSc2ccccc2NC(=O)c2ccccc2)cc1Cl	-78.3*
Cc1cc(C)nc(/N=C(\N)Nc2ccc3c(c2)OCCO3)n1	-126.4*
O=C(Nc1ccc(F)c(Cl)c1)c1ccc2c(c1)OCO2	-210.9*
CCOc1ccc(NC(=O)c2cc(OC)nc3ccccc23)cc1	83.0
CC(=O)c1c(C)[nH]c(C(=O)OCc2ccc(F)cc2Cl)c1C	-68.3*
C/C(=N\NC(=O)COc1ccc(C(C)(C)C)cc1)c1ccc(-n2ccnc2)cc1	-132.7*
O=c1[nH]c(Nc2ccccn2)cc2ccccc12	-112.3*
COCCCN=C(c1ccco1)n1c(=S)nc(-c2ccco2)n(CCCOC)c1=S	-87.7*
Cc1cccc(NC(=O)c2ccc3c(c2)CCN3S(C)(=O)=O)c1	-202.6*
CCn1c2ccccc2c2nnc(SCC(=O)Nc3ccc4c(c3)OCO4)nc21	-96.0*
